In PubChem BioAssay AID686964 (The Scripps Research Institute Molecular Screening Center, 2013):
Among all 370,000 compounds or so, about 1,100 (0.3%) were called active. This excerpt belongs to a sample that is enriched for actives. Unmarked numbers belong to inactive results. No stated cut-off is given here; in the data, active means inhibition above about 13%; inactive means the rest.

Target: Methyl-CpG-binding domain protein 2 (Homo sapiens) (UniProt Q9UBB5)
Experiment: MBD2-DBD methyl-oligonucleotide interaction blockers – biochemical, TR-FRET, DNA-binding domain, human, primary screen (AID 686964)
Conditions: MBD2 binding to methylated oligonucleotide, at 4.4 µM, stronger effect = higher value

Methyl-CpG-binding domain protein 2 (Homo sapiens), sequence (Q9UBB5 whole entry, looked up, the tested form may be a part): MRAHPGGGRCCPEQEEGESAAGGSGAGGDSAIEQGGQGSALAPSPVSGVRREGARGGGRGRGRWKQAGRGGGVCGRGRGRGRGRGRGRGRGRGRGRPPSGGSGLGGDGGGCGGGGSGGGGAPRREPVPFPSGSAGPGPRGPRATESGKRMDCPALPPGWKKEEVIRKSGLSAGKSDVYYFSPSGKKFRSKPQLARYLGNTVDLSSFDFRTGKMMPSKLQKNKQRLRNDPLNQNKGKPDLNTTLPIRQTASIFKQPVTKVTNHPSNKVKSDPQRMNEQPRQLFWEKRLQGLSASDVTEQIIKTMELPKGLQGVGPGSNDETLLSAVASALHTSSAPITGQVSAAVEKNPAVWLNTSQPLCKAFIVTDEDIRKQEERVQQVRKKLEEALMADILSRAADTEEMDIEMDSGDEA

**Q.** How did the inhibition turn out when `O=C1NC(=O)N(Cc2ccco2)C(=O)/C1=C\c1ccc(-c2ccc(F)cc2)o1` was run?
**A.** 31.9% (active)

**Q.** How did the inhibition turn out when `O=C(O)C1CSC(c2cccnc2)N1` (stereo not given) was run?
**A.** -2.74%

**Q.** How did the inhibition turn out when `COc1cc2nc(N3CCN(C(=O)[C@@H]4CCCO4)CC3)nc(N)c2cc1OC` was run?
**A.** 2.48%

**Q.** With `COC(=O)C1=C(c2ccccc2OCc2ccccc2)C[C@@H]2CC[C@H]1N2C(=O)NCc1ccc(OC)cc1` as the compound, how does the inhibition read?
**A.** -6.77%

**Q.** Which inhibition does the source give for `COP(=O)(Sc1ccccc1)C(Cc1ccccc1)NC(=O)OCc1ccccc1` (stereo not given) here?
**A.** 1.01%

**Q.** Which inhibition does the source give for `COc1ccc(N2C(=O)/C(=C/c3ccco3)C(=O)NC2=S)cc1` here?
**A.** 32% (active)

**Q.** For `O=C(O)CCn1cc(C=C2C(=O)NC(=S)NC2=O)c(-c2cccc(Br)c2)n1`, which inhibition is on record?
**A.** 2.88%

**Q.** For `Cc1cc(/C=C2/C(=O)NC(=O)N(Cc3ccco3)C2=O)c(C)n1-c1ccc(C(=O)O)cc1`, which inhibition is on record?
**A.** 23.8% (active)

**Q.** `CC(C)c1ccc(-n2c(O)c(/C=N/N3CCOCC3)c(=O)[nH]c2=S)cc1` was tested. Which inhibition did it give?
**A.** -0.85%

**Q.** For `CN(C)C(=O)Oc1cc(=O)n2c3c(cccc13)CCC2`, which inhibition is on record?
**A.** -1%

**Q.** How did the inhibition turn out when `Cc1ccnc(-n2c(C)cc(/C=C3\C(=O)NC(=S)N(C)C3=O)c2C)c1` was run?
**A.** -7.85%

**Q.** With `CSc1ccc(C(=O)C2CCCN(Cc3ccn[nH]3)C2)cc1` (stereo not given) as the compound, how does the inhibition read?
**A.** -7.23%

**Q.** With `CO[C@H]([C@H](C)/C=C/N(C)C=O)[C@@H](C)C(=O)CC[C@H](C)[C@H](O)[C@H](C)[C@H]1OC(=O)/C=C/C(C)=C/[C@H](O)[C@H](OC)C[C@@H]2C=CC[C@@H](C[C@H](OC)[C@@]3(CO3)[C@@H](OC)C[C@@H](OC)[C@@H]1C)O2` as the compound, how does the inhibition read?
**A.** 3.68%

**Q.** Which inhibition does the source give for `Cc1ccccc1CCC[C@@H](CC1CCCCC1)CN(C)C(=O)Oc1ccccc1` here?
**A.** -0.69%

**Q.** `CC(C)(C)[C@]1(O)C[C@@H]2OC(=O)C[C@@]23C(=O)O[C@@H]2OC(=O)[C@H](O)[C@]213` was tested. Which inhibition did it give?
**A.** -1.05%
